Only a selection was taken, and hits are over-represented in it overall.
JMJD2E inh: qHTS Assay for Inhibitors of Human Jumonji Domain Containing 2E (JMJD2E). JMJD2E catalytic domain, FDH-coupled NADH fluorescence (FDH is formaldehyde dehydrogenase). Potency, µM (top dose mostly 57.1 µM), for inactives: at the highest dose activity change, negative = inhibition, hits mostly inhibitors. actives 1.6% (n = 230,000); active = well fitted inhibition curve with a large enough effect, not every such curve was filed as active; inconclusive = small, poorly fitted or top-dose-only effect, or another doubt; inactive = no such curve, though single readings can be large or run the other way;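 note: 0% = wells with enzyme and -100% = buffer wells without enzyme; nearly all actives have a fitted effect of over 50% in size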
L3MBTL1 inh: qHTS Assay for the Inhibitors of L3MBTL1; Potency, µM (titrated, usually from 57.1 µM), without a hit: top-dose activity, negative = inhibition, actives largely listed as inhibitors; Lethal(3)malignant brain tumor-like protein 1 (Homo sapiens), Q9Y468; actives 0.66% (n = 230,000); AlphaScreen L3MBTL1–H3K9me1 peptide binding; note: nearly all actives have a fitted effect of over 60% in size
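L3MBTL1 50 nM + b-AHA-H3(1-15)K9me1 75 nM, 30 min RT; compound added, 30 min RT; streptavidin donor/Ni-chelate acceptor beads 10 ug/mL each final, 30 min RT dark; AlphaScreen read.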
RECQ1 helicase: qHTS Assay for Inhibitors of RecQ-Like Dna Helicase 1 (RECQ1); actives 0.54% (n = 240,000); RECQ1 DNA unwinding, red fluorescence kinetic read; AID 2549, 2010; Potency, µM (series often up to 57.3 µM), without a hit: at the highest dose activity, negative = inhibition, most hits filed as inhibitors;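 note: plate controls were vehicle for no effect and no enzyme for full effect; nearly all actives have a fitted effect of over 30% in size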
Target sequence (P46063 whole entry, looked up): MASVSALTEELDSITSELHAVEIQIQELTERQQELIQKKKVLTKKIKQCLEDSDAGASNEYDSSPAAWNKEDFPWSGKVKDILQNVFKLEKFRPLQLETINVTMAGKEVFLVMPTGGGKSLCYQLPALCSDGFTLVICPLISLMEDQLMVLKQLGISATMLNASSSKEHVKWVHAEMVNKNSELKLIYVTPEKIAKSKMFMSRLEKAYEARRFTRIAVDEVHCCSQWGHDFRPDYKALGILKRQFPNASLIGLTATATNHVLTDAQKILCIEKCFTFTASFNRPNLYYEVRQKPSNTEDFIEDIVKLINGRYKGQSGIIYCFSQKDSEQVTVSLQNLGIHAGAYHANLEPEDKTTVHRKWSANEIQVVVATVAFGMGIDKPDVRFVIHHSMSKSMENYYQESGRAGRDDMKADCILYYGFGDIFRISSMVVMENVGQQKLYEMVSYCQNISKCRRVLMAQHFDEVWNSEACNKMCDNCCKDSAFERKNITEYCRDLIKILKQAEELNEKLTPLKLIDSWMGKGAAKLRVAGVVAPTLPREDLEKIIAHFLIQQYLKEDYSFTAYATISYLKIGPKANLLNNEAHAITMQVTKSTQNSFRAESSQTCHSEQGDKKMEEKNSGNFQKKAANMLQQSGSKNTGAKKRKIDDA
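50 nM RECQ1T1 preincubated 15 min with compound in Tris pH 8.0 buffer with MgCl2, DTT, Tween-20 and 2.5 ug/ml poly(dI-dC); started with 200 nM TAMRA/BHQ-2 forked duplex and 2 mM ATP. Unwinding read as fluorescence (525/598 nm), two reads 2 h apart.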
GCN5L2 inh: qHTS Assay for Inhibitors of GCN5L2; Histone acetyltransferase KAT2A (Homo sapiens), Q92830; GCN5L2 HAT assay, ThioGlo1 CoA-SH fluorescence; Potency, µM (top dose mostly 58.9 µM), for inactives: at the top dose activity change, negative = inhibition, actives largely listed as inhibitors; actives 0.21% (n = 390,000); AID 504327, 2011
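qHTS, 1536-well. 20nM enzyme, pH 7.5 HEPES/EDTA/Tween-20 buffer; 15 min compound preinc., RT. Start: 75uM H3(1-25), 70uM AcCoA, 50uM ThioGlo1. Read Ex340/Em540 at t=0 (autofluorescence flag) and t=20 min.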
BLM helicase inh: qHTS Assay for Inhibitors of Bloom's syndrome helicase (BLM). RecQ-like DNA helicase BLM (Homo sapiens), P54132. recombinant BLM DNA unwinding, fluorescence dequenching. Potency, µM (doses to about 56.1 µM), for inactives: at the highest dose activity change, negative = inhibition, usual class: inhibitors. actives 0.2% (n = 350,000). AID 2528, 2010;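 note: plate controls were vehicle for no effect and no enzyme for full effect; nearly all actives have a fitted effect of over 35% in size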
APE1 inh: qHTS Assay for Inhibitors of the Human Apurinic/apyrimidinic Endonuclease 1 (APE1) | actives 0.35% (n = 350,000) | Potency, µM (series often up to 65.8 µM), inactives show at the top dose activity change, negative = inhibition, hits mostly inhibitors | DNA repair nuclease/redox regulator APEX1 (Homo sapiens), P27695 | recombinant APE1, TAMRA/BHQ-2 abasic DNA cleavage fluorescence | AID 2517, 2012;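 note: plate controls were vehicle for no effect and reference inhibitor for full effect; nearly all actives have a fitted effect of over 55% in size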
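0.75 nM APE1 + cpd, 15 min RT; start w/ 50 nM TAMRA/BHQ-2 THF-abasic dsDNA; kinetic fluor 525/598 nm ×3 reads @60 s; Δ(read3−read1); normalized to DMSO and NSC13755 control wells.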
An asterisk follows results filed as active; i = inactive; ? = inconclusive; · = no result shown; ! = not active in a repeat; [ ] = another dose, or the depositor's remark. Unless noted, calls come from the whole dose curve; as a rule, active = well fitted curve in the direction sought with a large enough effect; inconclusive = small, poorly fitted or top-dose-only effect, or another doubt; inactive = no such curve, though single readings can be large; an effect the other way counts as inactive or inconclusive. Unless noted, % is set by controls: 0 for no effect and ±100 for the full control effect; potency is the fitted concentration of half-maximal effect.

SMILES	JMJD2E inh	L3MBTL1 inh	RECQ1 helicase	GCN5L2 inh	BLM helicase inh	APE1 inh
Oc1ccc(N=C/C=C/c2cccc(Br)c2)cc1-c1nc2ccccc2s1	25.1µM*	?	-10.7%	-5.5%	-22.9%	-4.8%
O=C(/C=C/c1ccc(O)c(O)c1)O[C@@H](C(=O)O)[C@@H](OC(=O)/C=C/c1ccc(O)c(O)c1)C(=O)O	·	·	0.9%	·	·	?
O=C(NCc1ccccn1)c1coc(=O)c(Br)c1	?	14.1µM*	-1.0%	-24.5%	1.0%	0.2%
COc1ccc(Cl)cc1NC(=O)c1ccc2c(SCC(=O)O)c3c(nc2c1)CCCC3	·	·	·	-4.1%	-0.9%	46.2%
NC(=S)N/N=C/c1ccccc1O	?	?	i	-7.0%	-1.4%	6.0%
C=C1C=C(C(F)F)n2ncc(C(=O)NCc3ccccc3C(F)(F)F)c2N1	·	·	·	·	·	-28.2%
Cc1cn(S(=O)(=O)c2ccc(Br)c3ccccc23)cn1	-7.7%	2.3%	2.8%	0.8%	-0.4%	-3.4%
CCOC(=O)c1cc(C)[nH]c(=S)c1C#N	17.8µM*	-6.0%	-6.1%	-3.7%	-0.8%	-0.5%
CNC(C)[C@@H]1CC[C@@H](N)[C@@H](O[C@H]2[C@H](O)[C@@H](O[C@H]3OC[C@](C)(O)[C@H](NC)[C@H]3O)[C@H](N)C[C@@H]2N)O1 (some centres undefined)	·	·	·	·	·	3.1%[21 µM]
c1ccc(-c2cn3c(n2)-c2ccccc2C3)cc1	3.16µM*	-10.8%	-10.6%	4.3%	6.1%	10.8%
O=S1(=O)C=CC(Nc2ccccc2)C1 (centres undefined)	-1.8%	0.4%	?	-3.8%	-3.1%	3.0%
CCCCn1c(C)cc2c(c1=O)C1O[C@](c3ccc(OC)cc3)(Cc3cc(OC)c(OC)cc31)O2	·	·	·	0.3%[12.7 µM]	-11.5%[12.4 µM]	4.33µM*
COC(=O)c1ccc2c(c1)C(C)(C)C(/C=C/c1ccc(O)cc1)=[N+]2C	43.2%	-3.2%	12.6µM*	-25.9%	-1.4%	?
CC[C@]12c3[nH]c4ccc(Cl)cc4c3CCN1C(=O)[C@@H](CC(=O)NC/C=C(\C)CCC=C(C)C)C[C@@H]2C(=O)N1CCN(C(=O)c2ccco2)CC1	·	-7.2%	·	-10.8%	·	-18.4%
CCN(CC)C(=S)SCC(=O)Nc1ccc(F)cc1	7.5%	-0.5%	-0.9%	3.55µM*	-1.5%	-5.3%
Cc1ccc2nc(SCC(=O)Nc3cccc(F)c3)nc(=O)n2c1	·	-11.9%	·	1.2%	·	19.0%
CCN(CC)c1ccc(NC(=S)Nc2ccc(F)cc2)cc1	8.91µM*	·	-1.5%	-6.4%	-6.9%	-0.3%
CC1CCN(C(=O)c2ccc(NS(=O)(=O)c3ccc4[nH]c(=O)[nH]c4c3)cc2)CC1	·	-1.6%	·	2.6%	·	0.4%
COC(=O)C(N)Cc1ccc(O)c(O)c1 (centres undefined)	14.1µM*	·	-16.0%	-1.2%	-4.4%	?
Cc1cc(C)c2ccc(N)nc2c1O	25.1µM*	4.0%	-3.3%	-0.9%	-5.9%	-0.8%
COc1cc(/C=N/NC(=S)Nc2cccc(C(=O)O)c2)ccc1O	?	0.0%	1.1%	-7.1%	3.5%	-18.6%
COc1cc(O)cc(OC)c1OC	-24.1%	·	i	-12.9%	-1.8%	14.2%

From PubChem BioAssay
